Assay results published in PubChem BioAssay (Tox21).
Values joined by “and” are separate entries in the source; they are usually repeats but may differ in a detail not shown here. Equal entries are not always repeated. Records with an inconclusive call do not appear. A call without a number means that no potency is given here. Active and inactive are the calls of the source. Unless noted, calls follow the shape of the dose curve; as a rule, active = well fitted curve in the direction sought with a large enough effect in the repeat runs; inconclusive = weak or mixed curves; inactive = no such curve, though single readings can be large; an effect the other way counts as inactive or inconclusive.

How the values were obtained:
[1] = qHTS assay to identify small molecule agonists of the peroxisome proliferator-activated receptor delta (PPARd) signaling pathway - cell viability counter screen (AID 743211); also: nearly all actives have a fitted effect of over 55% in size; also: potency is read from the fitted curve at half-maximal effect
Method in brief: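 In the same wells used for beta-lactamase reporter measurement, cytotoxicity is scored by CellTiter-Glo. HEK293H PPARd-bla cells receive compound for 17 h at 37C following a 5 h settling period.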

[2] = target: Peroxisome proliferator-activated receptor delta (Homo sapiens) (UniProt Q03181); experiment: qHTS assay to identify small molecule agonists of the peroxisome proliferator-activated receptor delta (PPARd) signaling pathway (AID 743212; calls by dose curve)
Chain of Peroxisome proliferator-activated receptor delta (Homo sapiens) (Q03181 whole entry, looked up): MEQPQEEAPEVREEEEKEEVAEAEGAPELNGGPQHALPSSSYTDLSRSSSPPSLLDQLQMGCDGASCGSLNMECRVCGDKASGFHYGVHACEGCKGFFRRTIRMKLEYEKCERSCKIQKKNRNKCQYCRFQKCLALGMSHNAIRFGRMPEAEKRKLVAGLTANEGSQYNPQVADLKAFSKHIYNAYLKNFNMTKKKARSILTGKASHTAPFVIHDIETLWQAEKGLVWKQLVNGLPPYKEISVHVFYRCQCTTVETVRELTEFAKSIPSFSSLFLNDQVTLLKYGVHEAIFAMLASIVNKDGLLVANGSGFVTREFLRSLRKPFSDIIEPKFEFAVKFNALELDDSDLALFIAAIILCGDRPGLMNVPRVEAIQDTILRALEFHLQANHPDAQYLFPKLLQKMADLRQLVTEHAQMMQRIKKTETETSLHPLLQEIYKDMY
Method in brief: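 Read-out: beta-lactamase FRET fluorescence after 2 h room-temperature incubation with LiveBLAzer B/G substrate. Cells were HEK293H carrying a UAS-bla reporter for PPARd, treated at 37 C with DMSO-dissolved compounds.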

[3] = qHTS assay to identify small molecule antagonists of the peroxisome proliferator-activated receptor delta (PPARd) signaling pathway - cell viability counter screen (AID 743213); also: nearly all actives have a fitted effect of over 50% in size; also: potency is read from the fitted curve at half-maximal effect
Method in brief: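 HEK293H cells with the PPARd UAS-bla reporter, co-treated 17 h at 37 C with compounds and L165041 (300 nM final), were lysed with CellTiter-Glo. Luminescence indicated viable cell content.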

[4] = target: Peroxisome proliferator-activated receptor delta (Homo sapiens) (UniProt Q03181); experiment: qHTS assay to identify small molecule antagonists of the peroxisome proliferator-activated receptor delta (PPARd) signaling pathway (AID 743215; active = well fitted inhibition curve with a large enough effect in the signal ratio in the repeat runs, not every such curve was filed as active; the % refers to the signal ratio;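 also: cells stimulated with agonist L165041 at 300 nM final during compound exposure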; also: potency is read from the fitted curve at half-maximal effect)
Method in brief: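 Screen format: qHTS, antagonist mode. HEK293H PPARd-bla cells received compound and 300 nM L165041 (final), 17 h, 37 C. Beta-lactamase detected via FRET substrate fluorescence, 2 h, room temperature.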

[5] = qHTS assay to identify small molecule agonists of the farnesoid-X-receptor (FXR) signaling pathway - cell viability counter screen (AID 743218); also: nearly all actives have a fitted effect of over 45% in size; also: potency is read from the fitted curve at half-maximal effect
Method in brief: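 Same-well cytotoxicity check on FXR-UAS-bla HEK 293T cells: 5 h attachment, 16 h compound at 37 C, CellTiter-Glo luminescence read at room temperature after 30 min.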

[6] = qHTS assay to identify small molecule antagonists of the farnesoid-X-receptor (FXR) signaling pathway - cell viability counter screen (AID 743221; active = well fitted cell-killing curve with a large enough effect in the repeat runs, not every such curve was filed as active; also: nearly all actives have a fitted effect of over 50% in size)
Method in brief: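 Here viability was scored by luminescence after CellTiter-Glo addition to wells already read for beta-lactamase. Prior treatment: compound plus CDCA (50 uM final), 16 h, 37 C, HEK 293T FXR-bla cells.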

[7] = target: Vitamin D3 receptor (Homo sapiens) (UniProt P11473); experiment: qHTS assay to identify small molecule antagonists of the vitamin D receptor (VDR) signaling pathway (AID 743223; active = well fitted inhibition curve with a large enough effect in the signal ratio in the repeat runs, not every such curve was filed as active; the % refers to the signal ratio)
Chain of Vitamin D3 receptor (Homo sapiens) (P11473 whole entry, looked up): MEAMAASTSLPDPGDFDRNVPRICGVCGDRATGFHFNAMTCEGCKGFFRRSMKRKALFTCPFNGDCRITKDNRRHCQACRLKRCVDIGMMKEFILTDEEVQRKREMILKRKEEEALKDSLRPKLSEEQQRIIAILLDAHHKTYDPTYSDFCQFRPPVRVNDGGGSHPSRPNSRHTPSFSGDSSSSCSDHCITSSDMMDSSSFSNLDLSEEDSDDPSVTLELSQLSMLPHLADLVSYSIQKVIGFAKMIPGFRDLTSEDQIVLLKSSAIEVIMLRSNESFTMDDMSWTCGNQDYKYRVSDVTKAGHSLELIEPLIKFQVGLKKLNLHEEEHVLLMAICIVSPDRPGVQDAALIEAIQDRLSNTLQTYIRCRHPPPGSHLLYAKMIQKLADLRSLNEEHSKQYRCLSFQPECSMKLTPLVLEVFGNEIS
Method in brief: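 Inhibition of agonist-driven VDR signalling is scored in VDR-bla cells: 3 nM final 1alpha,25-dihydroxyvitamin D3 plus compound, 16 h at 37C, then beta-lactamase detection by FRET substrate fluorescence after 2 h.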

[8] = qHTS assay to identify small molecule agonists of the vitamin D receptor (VDR) signaling pathway - cell viability counter screen (AID 743224); also: series mostly up to about 63 µM; nearly all actives have a fitted effect of over 50% in size
Method in brief: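 Counter screen for cytotoxicity: VDR-bla cells at 2,000 cells/well, 16 h compound exposure, then CellTiter-Glo luminescence after the beta-lactamase measurement.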

[9] = qHTS assay to identify small molecule antagonists of the vitamin D receptor (VDR) signaling pathway - cell viability counter screen (AID 743225); also: nearly all actives have a fitted effect of over 50% in size
Method in brief: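 Compounds were pinned onto VDR-bla HEK 293T cells together with 1-alpha,25-dihydroxyvitamin D3 at 3 nM final. After 16 h at 37C and 5% CO2 plus the reporter readout, cell viability was measured by CellTiter-Glo luminescence (30 min, room temperature).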

[10] = qHTS assay to identify small molecule agonists of the NFkB signaling pathway - cell viability counter screen (AID 1159515; calls by dose curve; also: nearly all actives have a fitted effect of over 55% in size; also: potency is read from the fitted curve at half-maximal effect)
Method in brief: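 Counter screen run alongside the NFkB-bla agonist assay: ME-180 reporter cells exposed to compounds for 5 hr, then lysed with CellTiter-Glo in the same wells. Luminescence, read after 30 min, reflects viable cells.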

[11] = qHTS assay to identify small molecule agonists of the AP-1 signaling pathway - cell viability counter screen (AID 1159525; calls by dose curve; also: nearly all actives have a fitted effect of over 55% in size; also: potency is read from the fitted curve at half-maximal effect)
Method in brief: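 Same-well cytotoxicity counter screen of the Tox21 10K library in ME-180 cells. The readout is ATP-dependent luminescence after 5 h compound treatment. Data are normalised to DMSO and tetra n-octyl ammonium bromide controls.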

[12] = qHTS assay to identify small molecule agonists of the AP-1 signaling pathway (AID 1159526; calls by dose curve)
[13] = target: Retinoic acid receptor RXR-alpha (Homo sapiens) (UniProt P19793); experiment: qHTS assay to identify small molecule agonists of the RXR signaling pathway (AID 1159527; calls by dose curve; also: nearly all actives have a fitted effect of over 35% in size)
Chain of Retinoic acid receptor RXR-alpha (Homo sapiens) (P19793 whole entry, looked up): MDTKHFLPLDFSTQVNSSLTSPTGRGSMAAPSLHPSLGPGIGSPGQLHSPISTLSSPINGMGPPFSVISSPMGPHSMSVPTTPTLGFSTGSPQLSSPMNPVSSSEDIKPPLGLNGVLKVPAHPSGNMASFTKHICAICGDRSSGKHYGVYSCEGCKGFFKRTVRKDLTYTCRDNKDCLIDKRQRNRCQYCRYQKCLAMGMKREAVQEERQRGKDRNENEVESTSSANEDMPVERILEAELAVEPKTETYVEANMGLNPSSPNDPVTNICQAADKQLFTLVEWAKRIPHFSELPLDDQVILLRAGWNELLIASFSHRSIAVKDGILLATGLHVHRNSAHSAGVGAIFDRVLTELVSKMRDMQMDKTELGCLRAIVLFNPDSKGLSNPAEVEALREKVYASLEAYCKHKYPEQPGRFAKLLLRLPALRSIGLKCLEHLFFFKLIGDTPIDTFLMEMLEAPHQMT
Method in brief: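 Using 9-cis retinoic acid as the reference agonist, chemicals were tested in HEK 293T cells […] for 16 hr; substrate loading lasted 2 hr at room temperature.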

[14] = target: Vitamin D3 receptor (Homo sapiens) (UniProt P11473); experiment: qHTS assay to identify small molecule agonists of the vitamin D receptor (VDR) signaling pathway (AID 743222; calls by dose curve)
Method in brief: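 Using LiveBLAzer B/G FRET detection, agonism was scored in VDR-bla cells exposed overnight (16 h, 37C) to DMSO-dissolved compounds; substrate incubation was 2 h at room temperature.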

[15] = qHTS assay to identify small molecule agonists of the endoplasmic reticulum stress response signaling pathway (AID 1159516; active = well fitted activation curve with a large enough effect in the signal ratio in the repeat runs, not every such curve was filed as active; the % refers to the signal ratio)
Method in brief: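 For this screen, HeLa cells stably carrying beta-lactamase under the ER stress response element received test compounds, positive controls or DMSO for 5 hr at 37 C; B/G FRET substrate was then added and dual-wavelength emission recorded.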

[16] = qHTS assay to identify small molecule agonists of the endoplasmic reticulum stress response signaling pathway - cell viability counter screen (AID 1159517; calls by dose curve)
Method in brief: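 Steps: seed 1,500 ESRE-bla HeLa cells per well; incubate overnight at 37 C, 5% CO2; add compounds in DMSO for 5 hr; run FRET substrate 2 hr RT; add CellTiter-Glo, wait 30 min, read luminescence.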

[17] = qHTS assay to identify small molecule antagonists of the retinoid-related orphan receptor gamma (ROR-gamma) signaling pathway - cell viability counter screen (AID 1159520); also: nearly all actives have a fitted effect of over 50% in size; also: potency is read from the fitted curve at half-maximal effect
Method in brief: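 Tet-on ROR gamma CHO cells were given compounds for 2 hr, then doxycycline hyclate at 1 uM final, and incubated 16 hr at 37 C. Viability was measured as ATP content by CellTiter-Glo luminescence.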

[18] = target: Bile acid receptor (Homo sapiens) (UniProt Q96RI1); experiment: qHTS assay to identify small molecule agonists of the farnesoid-X-receptor (FXR) signaling pathway (AID 743220; active = well fitted activation curve with a large enough effect in the signal ratio in the repeat runs, not every such curve was filed as active; the % refers to the signal ratio)
Chain of Bile acid receptor (Homo sapiens) (Q96RI1 whole entry, looked up): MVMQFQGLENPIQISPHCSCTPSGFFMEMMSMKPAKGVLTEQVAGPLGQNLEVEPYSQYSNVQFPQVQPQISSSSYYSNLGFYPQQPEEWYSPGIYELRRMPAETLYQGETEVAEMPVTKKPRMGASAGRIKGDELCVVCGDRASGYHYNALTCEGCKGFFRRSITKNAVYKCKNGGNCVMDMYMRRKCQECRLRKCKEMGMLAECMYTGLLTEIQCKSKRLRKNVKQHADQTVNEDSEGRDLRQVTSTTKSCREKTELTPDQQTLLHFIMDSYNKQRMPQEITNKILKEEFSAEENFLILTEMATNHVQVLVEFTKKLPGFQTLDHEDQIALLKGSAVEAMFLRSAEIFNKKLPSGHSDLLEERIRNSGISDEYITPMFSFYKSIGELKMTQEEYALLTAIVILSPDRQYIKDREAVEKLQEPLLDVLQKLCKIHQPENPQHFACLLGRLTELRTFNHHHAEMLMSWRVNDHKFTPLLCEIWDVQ
Method in brief: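 FXR-UAS-bla HEK 293T cells carrying a UAS-driven beta-lactamase reporter were plated for 5 h at 37C/5% CO2, then exposed to DMSO-dissolved Tox21 10K compounds for 16 h at 37C. A LiveBLAzer B/G FRET substrate was loaded for 2 h at room temperature before fluorescence reading.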

[19] = target: Nuclear receptor ROR-gamma (Homo sapiens) (UniProt P51449); experiment: qHTS assay to identify small molecule antagonists of the retinoid-related orphan receptor gamma (ROR-gamma) signaling pathway (AID 1159521; also: nearly all actives have a fitted effect of over 50% in size; also: potency is read from the fitted curve at half-maximal effect)
Method in brief: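 Test compounds were applied to Tet-on RORγ CHO cells 2 h ahead of doxycycline hyclate (1 uM final). Luciferase reporter activity was quantified by luminescence after 16 h at 37 C and 5% CO2.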

[20] = target: Bile acid receptor (Homo sapiens) (UniProt Q96RI1); experiment: qHTS assay to identify small molecule antagonists of the farnesoid-X-receptor (FXR) signaling pathway (AID 743217; active = well fitted inhibition curve with a large enough effect in the signal ratio in the repeat runs, not every such curve was filed as active; the % refers to the signal ratio)
Method in brief: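 Quantitative HTS, beta-lactamase reporter format: FXR-UAS-bla HEK 293T cells co-treated 16 h at 37 °C with compounds and 50 uM final chenodeoxycholic acid, then read by B/G FRET fluorescence.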

| SMILES | Potency [1] | Potency [2] | Potency [3] | Potency [4] | Potency [5] | Potency [6] | Potency [7] | Potency [8] | Potency [9] | Potency [10] | Potency [11] | Potency [12] | outcome [13] | Potency [14] | Potency [15] | Potency [16] | Potency [17] | outcome [18] | Potency [19] | Potency [20] |
| --- | --- | --- | --- | --- | --- | --- | --- | --- | --- | --- | --- | --- | --- | --- | --- | --- | --- | --- | --- | --- |
| ClCc1ccc(Cl)cc1Cl | inactive | inactive | inactive | inactive | inactive | inactive | inactive | inactive | inactive | inactive | inactive | inactive | inactive | – | – | – | – | – | – | – |
| Clc1ccc(CCC(Cn2ccnc2)Sc2c(Cl)cccc2Cl)cc1 (stereo not drawn) | 29.8 µM (active) | inactive | – | – | – | – | – | – | – | 23.9 µM (active) | 26.8 µM (active) | – | – | inactive | – | – | – | – | – | – |
| CC(C)CCCCCCCOP(=O)(Oc1ccccc1)Oc1ccccc1 | 27.7 µM (active) | – | – | inactive | – | inactive | – | inactive | inactive | – | – | – | – | – | inactive | inactive | inactive | – | – | – |
| N#CCCSCCC#N | inactive | inactive | inactive | inactive | inactive | inactive | – | inactive | inactive | – | inactive | inactive | inactive | – | inactive | inactive | inactive | – | – | – |
| COc1ccc(/C(=C/C(=O)N2CCOCC2)c2ccc(Cl)cc2)cc1OC | inactive | – | inactive | – | – | inactive | – | inactive | inactive | – | inactive | inactive | – | inactive | inactive | inactive | inactive | inactive | – | – |
| O=c1oc2ccccc2c(O)c1Cc1c(O)c2ccccc2oc1=O | – | – | – | – | – | – | inactive | inactive | – | inactive | – | – | inactive | – | – | – | – | inactive | – | – |
| Cc1cc(C)cc(OP(=O)(Oc2cc(C)cc(C)c2)Oc2cc(C)cc(C)c2)c1 | – | – | – | – | inactive | inactive | inactive | – | inactive | – | – | inactive | – | inactive | inactive | inactive | inactive | inactive | inactive | – |
| Oc1ccc(C2(c3ccc(O)cc3)c3ccccc3-c3ccccc32)cc1 | 43.6 µM (active) | – | 13.8 µM (active) | 11 µM (active) | 54.9 µM (active) | – | – | – | – | 54.9 µM (active) | – | – | – | inactive | – | – | – | – | – | – |
| c1ccc(OCC2CO2)cc1 (stereo not drawn) | – | – | – | – | inactive | inactive | inactive | – | inactive | – | inactive | inactive | – | – | inactive | inactive | inactive | – | inactive | – |
| C[C@]12CC[C@H]3[C@@H](CCC4=CC(=O)CC[C@@]43C)[C@@H]1CC[C@@H]2O | inactive | – | inactive | – | – | inactive | – | inactive | inactive | – | inactive | – | – | – | inactive | inactive | inactive | – | – | – |
| Cc1cc(C(F)(C(F)(F)F)C(F)(F)F)ccc1NC(=O)c1cccc(I)c1C(=O)NC(C)(C)CS(C)(=O)=O | – | – | – | inactive | inactive | inactive | – | inactive | inactive | – | inactive | – | inactive | – | inactive | inactive | inactive | – | – | inactive |
| CN(C)CCc1c[nH]c2cccc(O)c12 | inactive | inactive | inactive | inactive | inactive | – | inactive | – | inactive | – | inactive | – | – | – | inactive | inactive | inactive | – | inactive | – |
| O=C(O)C1C2CCC(O2)C1C(=O)O (stereo not drawn) | inactive | inactive | inactive | inactive | inactive | inactive | inactive | inactive | inactive | – | inactive | inactive | inactive | inactive | inactive | inactive | 44.5 µM (active) | – | 13.9 µM (active) and 12.5 µM (active) | – |
| CC(C)(C)OO | inactive | inactive | inactive | inactive | inactive | inactive | – | inactive | inactive | – | inactive | inactive | inactive | – | inactive | inactive | inactive | – | inactive | – |
